Assay results: PubChem BioAssay AID1159580 (chemical genetic matrix, 2015)
“And” between values parts separate entries of the source, which are not always exact repeats. Identical values can stand only once. About 2,000 (36%) of roughly 5,500 compounds were called active. Roughly 18% stayed inconclusive and do not appear here. No stated cut-off is given here; in the data, active means normalized growth mostly below about 0.91 (no sharp cut-off); inconclusive means no clear call, values can overlap the other calls; inactive means mostly above about 0.92. The list shows a part of the results. Some compounds were tested as several samples or in several runs, with calls that do not always agree.

Assay: chemical genetic growth profiling, strain panel (AID 1159580);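 further: tested at 20 µM; growth read once vehicle control cultures reached saturation at 30 °C; 1 = growth at the plate median or of vehicle wells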
Settings: S. cerevisiae deletion strains, growth OD

Question: Which results are given for O=c1c(O)c(-c2ccc(O)c(O)c2)oc2cc(O)cc(O)c12?
Answer: normalized growth (locus YAL013W, strain DEP1, stronger effect = lower value): 0.973 (inactive) and 0.979 (inactive); normalized growth (locus YAL021C, strain ccr4, stronger effect = lower value): 0.659 (active); normalized growth (locus YAL026C, strain drs2, stronger effect = lower value): 0.782 (active); normalized growth (locus YAL030W, strain snc1, stronger effect = lower value): 0.94 (inactive); normalized growth (locus YAL040C, strain CLN3, stronger effect = lower value): 1.07 (inactive); normalized growth (locus YBL061C, strain skt5, stronger effect = lower value): 0.832 (active); normalized growth (locus YBR009C, strain hhf1, stronger effect = lower value): 0.919 (inactive); normalized growth (locus YBR021W, strain FUR4, stronger effect = lower value): 0.992 (inactive); normalized growth (locus YBR023C, strain chs3, stronger effect = lower value): 0.778 (active); normalized growth (locus YBR171W, strain sec66, stronger effect = lower value): 0.997 (inactive); normalized growth (locus YBR229C, strain ROT2, stronger effect = lower value): 0.993 (inactive); normalized growth (locus YBR231C, strain swc5, stronger effect = lower value): 0.767 (active); normalized growth (locus YBR279W, strain paf1, stronger effect = lower value): 0.848 (active); normalized growth (locus YCL011C, strain gbp2, stronger effect = lower value): 0.847 (active); normalized growth (locus YCL016C, strain dcc1, stronger effect = lower value): 0.877 (active); normalized growth (locus YCL029C, strain bik1, stronger effect = lower value): 0.982 (inactive); normalized growth (locus YCL061C, strain MRC1 (second series), stronger effect = lower value): 0.996 (inactive); normalized growth (locus YCL069W, strain vba3, stronger effect = lower value): 0.92 (active); normalized growth (locus YCR088W, strain abp1, stronger effect = lower value): 0.993 (inactive); normalized growth (locus YDL005C, strain med2, stronger effect = lower value): 0.992 (inactive); normalized growth (locus YDL035C, strain GPR1, stronger effect = lower value): 0.906 (inactive); normalized growth (locus YDL040C, strain nat1, stronger effect = lower value): 0.974 (inactive); normalized growth (locus YDL074C, strain BRE1, stronger effect = lower value): 0.848 (inactive); normalized growth (locus YDL101C, strain DUN1, stronger effect = lower value): 0.98 (inactive); normalized growth (locus YDL134C, strain PPH21, stronger effect = lower value): 0.932 (inactive); normalized growth (locus YDL185W, strain tfp1, stronger effect = lower value): 1.01 (inactive); normalized growth (locus YDL192W, strain arf1, stronger effect = lower value): 0.958 (inactive); normalized growth (locus YDR001C, strain nth1, stronger effect = lower value): 0.988 (inactive); normalized growth (locus YDR069C, strain doa4, stronger effect = lower value): 0.728 (active); normalized growth (locus YDR101C, strain arx1, stronger effect = lower value): 1.02 (inactive); normalized growth (locus YDR137W, strain rgp1, stronger effect = lower value): 0.897 (inactive); normalized growth (locus YDR150W, strain NUM1, stronger effect = lower value): 0.978 (inactive); normalized growth (locus YDR159W, strain sac3, stronger effect = lower value): 0.974 (inactive); normalized growth (locus YDR162C, strain NBP2, stronger effect = lower value): 0.908 (inactive); normalized growth (locus YDR195W, strain ref2): 1.04 (inactive); normalized growth (locus YDR297W, strain sur2, stronger effect = lower value): 0.899 (active); normalized growth (locus YDR318W, strain mcm21, stronger effect = lower value): 0.967 (inactive); normalized growth (locus YDR334W, strain swr1, stronger effect = lower value): 0.855 (active); normalized growth (locus YDR335W, strain msn5, stronger effect = lower value): 0.828 (active); normalized growth (locus YDR363W, strain ESC2, stronger effect = lower value): 1.01 (inactive); normalized growth (locus YDR388W, stronger effect = lower value): 0.943 (inactive); normalized growth (locus YDR392W, strain spt3, stronger effect = lower value): 0.781 (inactive); normalized growth (locus YDR502C, strain sam2, stronger effect = lower value): 0.955 (inactive); normalized growth (locus YEL003W, strain gim4, stronger effect = lower value): 0.879 (active); normalized growth (locus YEL037C, strain rad23, stronger effect = lower value): 0.885 (active); normalized growth (locus YEL061C, strain CIN8 (second series), stronger effect = lower value): 0.963 (inactive); normalized growth (locus YEL061C, strain CIN8, stronger effect = lower value): 0.946 (inactive); normalized growth (locus YER002W, strain NOP16, stronger effect = lower value): 1 (inactive); normalized growth (locus YER015W, strain faa2, stronger effect = lower value): 0.817 (active); normalized growth (locus YER016W, strain bim1, stronger effect = lower value): 0.911 (active); normalized growth (locus YER110C, stronger effect = lower value): 1.04 (inactive); normalized growth (locus YER111C, strain swi4, stronger effect = lower value): 0.895 (active); normalized growth (locus YER155C, strain BEM2 (second series), stronger effect = lower value): 0.899 (inactive); normalized growth (locus YER155C, strain BEM2, stronger effect = lower value): 1.02 (inactive); normalized growth (locus YER167W, strain BCK2, stronger effect = lower value): 0.976 (inactive); normalized growth (locus YFR010W, strain ubp6, stronger effect = lower value): 0.9 (active); normalized growth (locus YGL078C, strain dbp3, stronger effect = lower value): 0.999 (inactive); normalized growth (locus YGL086W, strain mad1, stronger effect = lower value): 0.915 (active); normalized growth (locus YGL167C, strain pmr1, stronger effect = lower value): 0.977 (inactive); normalized growth (locus YGL173C, strain kem1, stronger effect = lower value): 0.826 (active); normalized growth (locus YGL227W, strain vid30, stronger effect = lower value): 1 (inactive); normalized growth (locus YGL240W, strain doc1, stronger effect = lower value): 0.997 (inactive); normalized growth (locus YGL248W, strain PDE1, stronger effect = lower value): 0.928 (inactive); normalized growth (locus YGL253W, strain hxk2, stronger effect = lower value): 0.83 (active); normalized growth (locus YGR078C, strain PAC10, stronger effect = lower value): 0.887 (inactive) and 0.991 (inactive); normalized growth (locus YGR135W, strain pre9, stronger effect = lower value): 0.91 (inactive); normalized growth (locus YGR229C, strain SMI1, stronger effect = lower value): 0.542 (active) and 0.965 (inactive); normalized growth (locus YGR252W, strain gcn5, stronger effect = lower value): 0.804 (inactive); normalized growth (locus YHR013C, strain ard1, stronger effect = lower value): 0.796 (active); normalized growth (locus YHR027C, strain rpn1, stronger effect = lower value): 0.807 (active); normalized growth (locus YHR030C, strain SLT2, stronger effect = lower value): 0.951 (inactive) and 0.997 (inactive); normalized growth (locus YHR079C, strain IRE1 (second series), stronger effect = lower value): 1.02 (inactive); normalized growth (locus YHR079C, strain IRE1, stronger effect = lower value): 0.981 (inactive); normalized growth (locus YHR094C, strain hxt1, stronger effect = lower value): 1.04 (inactive); normalized growth (locus YHR129C, strain ARP1, stronger effect = lower value): 0.926 (inactive); normalized growth (locus YHR142W, strain chs7, stronger effect = lower value): 0.735 (active); normalized growth (locus YHR200W, strain rpn10, stronger effect = lower value): 0.941 (inactive); normalized growth (locus YIL066C, strain RNR3, stronger effect = lower value): 0.882 (inactive); normalized growth (locus YIL073C, strain SPO22, stronger effect = lower value): 0.854 (inactive); normalized growth (locus YIL125W, strain kgd1, stronger effect = lower value): 1 (inactive); normalized growth (locus YIR030C, strain dcg1, stronger effect = lower value): 1.03 (inactive); normalized growth (locus YJL092W, strain hpr5, stronger effect = lower value): 0.955 (inactive); normalized growth (locus YJL095W, strain BCK1 (second series), stronger effect = lower value): 0.858 (active); normalized growth (locus YJL095W, strain BCK1, stronger effect = lower value): 0.773 (active) and 0.993 (inactive); normalized growth (locus YJL115W, strain asf1, stronger effect = lower value): 0.962 (inactive); normalized growth (locus YJL129C, strain trk1, stronger effect = lower value): 0.913 (inactive); normalized growth (locus YJL134W, strain LCB3, stronger effect = lower value): 0.988 (inactive); normalized growth (locus YJL154C, strain vps35, stronger effect = lower value): 0.985 (inactive); normalized growth (locus YJL164C, strain tpk1, stronger effect = lower value): 0.868 (active); normalized growth (locus YJL166W, strain qcr8, stronger effect = lower value): 0.913 (inactive); normalized growth (locus YJL168C, strain set2, stronger effect = lower value): 1.02 (inactive); normalized growth (locus YJL187C, strain SWE1 (second series), stronger effect = lower value): 0.895 (inactive); normalized growth (locus YJR043C, strain POL32, stronger effect = lower value): 0.905 (inactive); normalized growth (locus YJR066W, strain TOR1, stronger effect = lower value): 0.931 (inactive); normalized growth (locus YJR075W, strain HOC1, stronger effect = lower value): 0.982 (inactive) and 0.99 (inactive)
